Experimental findings from PubChem BioAssay are described below.

The nature of test [1]: binders of probe aFSTL3 on microarray, primary screen, stem cell growth factor project, biochemical, small-molecule microarray, fluorescence 635/667 (AID 1064).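 Note: measures binding of the biotinylated anti-FSTL3 antibody to printed compounds.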 Particulars: higher = more signal.
Test [2] in a line: binders from COS7 lysate, DM2A8 probe, primary screen, torsin A project, cell lysate, small-molecule microarray, fluorescence 635/667 (AID 1065). The note with it: higher = more signal, COS7 lysate expressing mutant human TOR1A.
Test [3] is described as follows: binders of probe aFGF2 on microarray, primary screen, stem cell growth factor project, biochemical, small-molecule microarray, fluorescence 635/667 (AID 1067).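 Note: measures binding of biotinylated aFGF2 protein to printed compounds on slides; z-score merges feature fluorescence and signal-to-noise across triplicate slides.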 Particulars: higher = more signal.
The nature of test [4]: binders of probe aFGF10 on microarray, primary screen, stem cell growth factor project, biochemical, small-molecule microarray, fluorescence 635/667 (AID 1071).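 Note: score merges 667 nm spot intensity and signal to noise from triplicate slides.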 Particulars: higher = more signal.
Test [5] has as its target Neurogenic locus notch homolog protein 2 (Homo sapiens) (UniProt Q04721). The test is described as follows: Notch2 binders on small-molecule microarrays, primary screen, biochemical, small-molecule microarray, 635 nm fluorescence, stem cell growth factors (AID 1073). The note with it: Notch2 binding, higher = more signal.
In test [6] the target is Pro-neuregulin-1, membrane-bound isoform (Homo sapiens) (UniProt Q02297). The test is described as follows: NRG1 binders on small-molecule microarrays, primary screen, psychiatric disease protein project, biochemical, small-molecule microarray, fluorescence 635/667 (AID 1075).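 Note: score combines 667 nm spot fluorescence with signal to noise.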 Particulars: NRG1 binding, 635 nm fluorescence, higher = more signal.
Chain of Pro-neuregulin-1, membrane-bound isoform (Homo sapiens) (Q02297 whole entry, looked up, the tested form may be a part, canonical isoform): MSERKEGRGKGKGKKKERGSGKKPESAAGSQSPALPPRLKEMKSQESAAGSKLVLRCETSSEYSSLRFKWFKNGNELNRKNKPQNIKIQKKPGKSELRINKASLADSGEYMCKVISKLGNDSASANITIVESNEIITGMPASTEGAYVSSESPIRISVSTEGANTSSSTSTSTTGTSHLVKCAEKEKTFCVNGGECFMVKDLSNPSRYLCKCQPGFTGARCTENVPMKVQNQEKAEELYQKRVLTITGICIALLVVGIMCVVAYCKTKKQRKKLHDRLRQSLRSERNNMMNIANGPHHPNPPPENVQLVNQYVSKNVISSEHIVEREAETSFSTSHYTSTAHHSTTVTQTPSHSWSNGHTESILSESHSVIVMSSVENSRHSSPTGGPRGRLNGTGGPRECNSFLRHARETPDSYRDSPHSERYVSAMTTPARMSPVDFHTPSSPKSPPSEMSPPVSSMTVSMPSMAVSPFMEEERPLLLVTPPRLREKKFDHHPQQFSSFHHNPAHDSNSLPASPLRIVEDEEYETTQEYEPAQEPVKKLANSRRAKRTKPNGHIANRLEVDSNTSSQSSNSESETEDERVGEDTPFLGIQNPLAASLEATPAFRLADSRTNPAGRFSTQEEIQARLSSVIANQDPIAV
In test [7] the test system is Neuregulin-1 EGF-like domain. The test is described as follows: binders of neuregulin-1 EGF-like domain, primary screen, biochemical, small-molecule microarray, 635 nm fluorescence (AID 1081).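 Note: binding of the protein to compounds printed on small-molecule microarray slides.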 Particulars: small-molecule microarray binding, higher = more signal.
Test [8] can be described thus: FRG1 promoter luciferase signal modulators, primary screen, FRG1 inhibition for FSHD, cell-based, C2C12 myotubes, firefly/Renilla luciferase, luminescence (AID 1084). Particulars: higher = more signal, called active from +8 up or from −8 down.
The nature of test [9]: binders of probe aFST on microarray, primary screen, stem cell growth factor project, biochemical, small-molecule microarray, fluorescence 635/667 (AID 1086).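 Note: score merges 667 nm fluorescence with signal-to-noise of each printed compound spot.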 Particulars: higher = more signal.
The nature of test [10]: binders of probe aHhip on microarray, primary screen, stem cell growth factor project, biochemical, small-molecule microarray, fluorescence 635/667 (AID 1087).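 Note: score merges spot fluorescence at 667nm with spot signal to noise ratio.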 Particulars: higher = more signal.

Activity calls are given as the source filed them.

Chain of Neurogenic locus notch homolog protein 2 (Homo sapiens) (Q04721 whole entry, looked up, canonical isoform): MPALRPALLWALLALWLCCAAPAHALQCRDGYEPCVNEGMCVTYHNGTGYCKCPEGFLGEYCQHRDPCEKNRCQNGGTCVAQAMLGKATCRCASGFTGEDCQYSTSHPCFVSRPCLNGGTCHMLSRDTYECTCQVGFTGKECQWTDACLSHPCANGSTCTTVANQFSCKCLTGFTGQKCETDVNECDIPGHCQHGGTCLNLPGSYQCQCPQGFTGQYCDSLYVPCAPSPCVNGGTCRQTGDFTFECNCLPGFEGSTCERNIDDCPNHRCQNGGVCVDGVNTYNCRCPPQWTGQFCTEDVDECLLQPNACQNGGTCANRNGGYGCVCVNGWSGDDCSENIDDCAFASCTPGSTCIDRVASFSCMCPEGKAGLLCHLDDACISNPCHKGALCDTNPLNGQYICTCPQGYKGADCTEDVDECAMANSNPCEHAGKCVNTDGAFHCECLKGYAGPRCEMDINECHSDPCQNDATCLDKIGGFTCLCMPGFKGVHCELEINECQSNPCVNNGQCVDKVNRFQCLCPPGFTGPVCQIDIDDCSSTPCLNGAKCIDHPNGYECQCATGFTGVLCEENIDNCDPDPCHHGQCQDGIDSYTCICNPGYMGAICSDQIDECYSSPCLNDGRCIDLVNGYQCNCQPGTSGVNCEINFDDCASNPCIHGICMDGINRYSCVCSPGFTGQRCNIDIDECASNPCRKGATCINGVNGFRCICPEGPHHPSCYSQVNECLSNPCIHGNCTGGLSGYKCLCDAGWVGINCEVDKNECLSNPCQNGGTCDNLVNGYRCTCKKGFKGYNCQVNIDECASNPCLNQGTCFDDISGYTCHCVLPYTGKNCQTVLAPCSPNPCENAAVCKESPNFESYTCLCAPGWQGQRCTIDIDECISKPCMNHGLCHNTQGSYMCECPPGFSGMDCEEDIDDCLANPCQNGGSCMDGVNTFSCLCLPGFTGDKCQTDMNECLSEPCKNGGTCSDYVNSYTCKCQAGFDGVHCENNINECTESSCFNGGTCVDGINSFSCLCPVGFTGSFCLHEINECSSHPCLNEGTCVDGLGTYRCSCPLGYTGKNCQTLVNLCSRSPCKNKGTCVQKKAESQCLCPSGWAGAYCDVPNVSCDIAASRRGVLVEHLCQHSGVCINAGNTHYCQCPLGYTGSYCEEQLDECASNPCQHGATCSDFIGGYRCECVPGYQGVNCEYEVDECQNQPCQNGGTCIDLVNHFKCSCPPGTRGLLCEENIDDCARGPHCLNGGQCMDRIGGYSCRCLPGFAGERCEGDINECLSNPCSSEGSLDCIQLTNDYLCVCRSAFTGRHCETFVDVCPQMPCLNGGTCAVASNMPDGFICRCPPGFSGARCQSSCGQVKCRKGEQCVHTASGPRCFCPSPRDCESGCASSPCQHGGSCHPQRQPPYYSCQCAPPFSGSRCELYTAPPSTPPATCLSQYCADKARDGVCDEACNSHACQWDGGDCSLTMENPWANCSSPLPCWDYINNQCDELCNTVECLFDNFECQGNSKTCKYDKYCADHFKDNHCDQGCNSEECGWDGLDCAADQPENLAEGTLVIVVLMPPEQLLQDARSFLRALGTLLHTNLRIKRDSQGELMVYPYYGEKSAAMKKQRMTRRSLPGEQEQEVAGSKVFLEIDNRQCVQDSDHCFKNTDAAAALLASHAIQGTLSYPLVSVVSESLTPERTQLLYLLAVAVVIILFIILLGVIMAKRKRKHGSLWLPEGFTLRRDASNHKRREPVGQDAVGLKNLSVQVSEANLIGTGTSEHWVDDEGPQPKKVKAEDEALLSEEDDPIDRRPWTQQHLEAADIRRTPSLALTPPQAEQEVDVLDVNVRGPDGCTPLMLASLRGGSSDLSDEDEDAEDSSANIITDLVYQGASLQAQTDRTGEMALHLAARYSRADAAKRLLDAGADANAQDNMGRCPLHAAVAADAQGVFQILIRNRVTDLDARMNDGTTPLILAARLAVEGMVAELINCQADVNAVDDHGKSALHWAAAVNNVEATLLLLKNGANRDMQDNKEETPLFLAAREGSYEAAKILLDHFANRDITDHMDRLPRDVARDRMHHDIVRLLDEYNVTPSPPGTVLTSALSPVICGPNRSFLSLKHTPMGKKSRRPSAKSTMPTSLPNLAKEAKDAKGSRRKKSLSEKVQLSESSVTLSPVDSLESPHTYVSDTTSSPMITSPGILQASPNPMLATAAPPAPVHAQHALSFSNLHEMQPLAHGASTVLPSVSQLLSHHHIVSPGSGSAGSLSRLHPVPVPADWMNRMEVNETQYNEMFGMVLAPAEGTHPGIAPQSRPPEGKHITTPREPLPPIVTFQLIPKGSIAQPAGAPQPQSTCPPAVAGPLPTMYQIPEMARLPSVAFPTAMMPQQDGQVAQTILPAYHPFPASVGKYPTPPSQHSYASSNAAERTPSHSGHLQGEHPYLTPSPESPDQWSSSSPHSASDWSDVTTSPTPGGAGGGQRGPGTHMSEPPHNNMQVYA

In the case of `CCOC(=O)CCN1C(=O)[C@H]2[C@H]3[C@H](O)[C@H](O)CC(=NOC[C@@H](O)COCc4ccco4)[C@H]3CC[C@H]2C1=O`, the composite z-score in test [1] is -0.528; in [2] it was -0.0277; in test [3] it was -0.0996; in [4] it was 0.483; in test [5], 0.722; in test [6], 0.035. In addition, the composite z-score in [7] was 0.148; in test [9] it was 0.132; in [10] it was 0.28. Besides, the z-score in test [8] is 0.122 (inactive).
In the case of `N#Cc1ccc(NN2C(C(O)c3cc(C(F)(F)F)cc(C(F)(F)F)c3)C=CC3C(=O)N(c4ccccc4)C(=O)C32)cc1` (stereo not given), the composite z-score in test [1] stood at 0.0678; in [2] it was 0.517; in test [3], 0.116; in test [4], 0.668; in [5], 1.27; in [6], 1.97. Also, the composite z-score in [7] amounted to 1.22; in [9] it was 0.785; in test [10], 0.357. The z-score in [8] was 0.474 (inactive).
As to `C#C[C@@H]1Oc2ccccc2S(=O)(=O)N2CCC[C@H]12`, the composite z-score in test [1] was -0.311; in [2] it was 0.143; in test [3], -0.114; in test [4] it was 0.0728; in test [5], 0.133; in test [6], -0.206. Besides, the composite z-score is -0.113 in test [7], 0.214 in [9] and -0.0596 in [10]. The z-score in test [8] was -0.587 (inactive).
Consider `C=COC[C@H]1CN2[C@@H](CC[C@@H](C)[C@@H]2c2ccc(Br)cc2)C(=O)O1`, for which the composite z-score in test [1] was -0.6; in [2], 0.268; in [3] it was -0.151; in test [4] it was 0.581; in test [5] it was 0.793; in test [6], 0.0578. Besides, the composite z-score in [7] stood at 1.12; in test [9], 0.355; in test [10], 0.0373. Further, the z-score in [8] is -0.688 (inactive).
Take `C=CC[C@]1(C(=O)NCc2ccccc2)N=C(c2ccc(OCCCO)cc2)O[C@H]1c1ccccc1`: the composite z-score in test [1] was 0.674; in test [2], 1.1; in test [3], -0.0131; in test [4], -0.439; in [5] it was 0.007; in test [6], 1.51. Moreover, the composite z-score in [7] was 1.26; in test [9], 0.991; in [10] it was -0.0645. Besides, in test [8], the z-score is -0.97 (inactive).
Turning to `CN1C(=O)C2C=CC(C(O)C(c3ccccc3)c3ccccc3)N(NC(=O)OC(C)(C)C)C2C1=O` (stereo not given), the composite z-score in [1] was 1.16; in test [2], 0.868; in test [3], 0.448; in test [4] it was 1.09; in test [5] it was 1.73; in [6], 1.99. In addition, the composite z-score in [7] was 1.22; in test [9], 1.79; in test [10] it was -0.116. The z-score in test [8] is 0.745 (inactive).
Regarding `CCCNC(=O)OC[C@H]1O[C@H](CCON=C2[C@H]3CCn4c(=O)n(-c5ccccc5)c(=O)n4[C@H]3[C@H](O)[C@@H]3O[C@H]23)C=C[C@@H]1Oc1ccc(OC)cc1`, the composite z-score in test [1] was -0.362; in test [2] it was 0.447; in test [3], -0.0885; in test [4], 0.406; in test [5], 0.774; in [6] it was -0.248. Moreover, the composite z-score was 0.0894 in test [7], 0.214 in test [9] and -0.0994 in [10]. Also, the z-score in test [8] is -0.257 (inactive).
`CCCCCN1CC=CC23O[C@@H]4C=CCOC(=O)[C@@H]4[C@H]2C(=O)N(C(CO)C(C)C)[C@@H]3C1=O` (stereo not given in full): the composite z-score was 0.232 in test [1]; -1.58 in test [2]; -0.141 in test [3]; -0.495 in test [4]; -1.15 in test [5]; -0.694 in test [6]. Besides, the composite z-score in [7] was 0.657; in test [9], -0.357; in test [10] it was -0.15. Moreover, the z-score in test [8] was -0.0073 (inactive).
`COc1ccc(COC(=O)NN=C2C[C@@H](O)[C@@H](O)[C@@H]3[C@@H]4C(=O)N(c5ccc(F)cc5F)C(=O)[C@@H]4CC[C@@H]23)cc1`: the composite z-score was 0.827 in test [1]; 0.515 in [2]; -0.0342 in test [3]; -0.299 in [4]; -0.392 in test [5]; 0.0565 in test [6]. The composite z-score is -1.13 in test [7], 0.562 in test [9] and 0.168 in [10]. In addition, in test [8], the z-score was -0.138 (inactive).
For `CN(C)CCCNC(=O)[C@@H]1c2ccccc2C(=O)N(Cc2ccccc2)[C@H]1c1ccc(CO)cc1`, the composite z-score in test [1] is 0.532; in [2], -0.338; in [3] it was 0.311; in test [4], -0.343; in [5], -1.08; in test [6], -0.0367. The composite z-score in [7] is 0.571; in test [9], 0.178; in test [10], -0.363. Also, the z-score in test [8] is -1.01 (inactive).
As to `COCCOC(=O)N1C(=O)[C@@]2(c3cc(C#CC4(O)CCCCCC4)ccc31)[C@H](C(=O)N1CCN(c3ncccn3)CC1)[C@H]1C(=O)O[C@H](c3ccccc3)[C@H](c3ccccc3)N1[C@@H]2c1ccc(OCCO)cc1`, the composite z-score was -0.266 in [1]; 0.318 in [2]; 0.192 in test [3]; 0.727 in test [4]; 1.24 in test [5]; 0.939 in [6]. In addition, the figures for the composite z-score in test [7], in test [9] and in test [10] were 1.33, 0.517 and 0.107, respectively. For the same molecule, the z-score in [8] is 0.401 (inactive).
Consider `CCOC(=O)CCN1C(=O)[C@H]2[C@H]3[C@H](O)[C@H](O)CC(=NOCc4ccccc4)[C@@H]3CC[C@H]2C1=O`, for which the composite z-score in [1] is -0.572; in [2], 0.227; in [3], -0.201; in [4] it was 0.193; in [5], 0.93; in test [6] it was 0.22. Further, the composite z-score in test [7] was 0.588; in test [9], 0.0033; in test [10], -0.0645. The z-score in test [8] was -0.48 (inactive).
As to `O=C1[C@H]2[C@H]3[C@H](O)[C@H](O)CC(=NO[C@@H]4O[C@H](CO)[C@@H](O)[C@H](O)[C@H]4O)[C@@H]3CC[C@H]2C(=O)N1Cc1ccccc1`, the composite z-score was -0.466 in test [1]; 1.08 in [2]; -0.074 in test [3]; 0.312 in test [4]; 0.595 in test [5]; -0.516 in test [6]. Moreover, the composite z-score is -0.9 in test [7], 0.756 in test [9] and -0.0994 in [10]. Besides, the z-score in [8] was -0.7 (inactive).
